Measured values taken from the supplement of paper PMC6411743.
± gives the standard deviation of the averaged measurements. The full data set covers some 5,400 targets. This sample favours those with the largest changes.

Target: T1, PINX1 (UniProt Q96BK5)
T1 sequence (whole entry): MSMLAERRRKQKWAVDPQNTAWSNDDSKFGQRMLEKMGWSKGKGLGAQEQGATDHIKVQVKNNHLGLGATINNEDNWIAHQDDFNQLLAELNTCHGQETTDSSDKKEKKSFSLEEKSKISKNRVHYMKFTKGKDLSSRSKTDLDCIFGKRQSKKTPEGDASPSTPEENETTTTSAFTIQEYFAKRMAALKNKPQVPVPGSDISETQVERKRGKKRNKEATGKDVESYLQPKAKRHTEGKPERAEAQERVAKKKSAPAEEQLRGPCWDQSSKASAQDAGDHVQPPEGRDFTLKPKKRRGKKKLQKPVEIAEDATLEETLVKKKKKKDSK
Assay: NP40-soluble protein abundance relative to vehicle (solubility fold change) (ratio); higher = more soluble protein in presence of GTP
Procedure: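 Solubility proteome profiling in Jurkat crude lysate. Lysate was treated with Mg-GTP (0.1-10 mM) for 10 min at room temperature and 3 min at 37 °C, then solubilised with 0.8% NP40 and benzonase, followed by ultracentrifugation. Proteins were quantified by TMT10 LC-MS/MS; the value is the NP40-soluble abundance relative to the NP40-processed vehicle, from 3 independent experiments.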

Nc1nc2c(ncn2[C@@H]2O[C@H](COP(=O)(O)OP(=O)(O)OP(=O)(O)O)[C@@H](O)[C@H]2O)c(=O)[nH]1 [guanosine triphosphate]
NP40-soluble protein abundance (concentration: 0.1mM): 1.22 ± 0.065
NP40-soluble protein abundance (concentration: 0.5mM): 1.28 ± 0.074
NP40-soluble protein abundance (concentration: 1mM): 1.45 ± 0.033
NP40-soluble protein abundance (concentration: 2mM): 1.64 ± 0.093
NP40-soluble protein abundance (concentration: 4mM): 1.96 ± 0.15
NP40-soluble protein abundance (concentration: 6mM): 2.01 ± 0.21
NP40-soluble protein abundance (concentration: 8mM): 2.36 ± 0.13
NP40-soluble protein abundance (concentration: 10mM): 2.62 ± 0.26
